CtBP-E1A inh = qHTS Assay for Inhibitors of the CtBP/E1A Interaction. CtBP / adenovirus E1A interaction (AlphaScreen). AlphaScreen GST-E1A/His-CtBP binding, 1536-well; active compounds read low. activity change, % (test concentration not listed). 340,000 compounds, 0.49% hits. AID 651724, 2012; in the data active means activity change below about -65%; inconclusive means mostly about -30% to -63%
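Steps: dispense buffer (Tris pH 8.0, NaCl 300 mM, TCEP 1 mM, BSA, Tween 20); add 5X protein mix (GST-E1A, His-CtBP, 125 nM each); pin 23 nL compound; 2 h at 37 °C, dark; add 5X beads (50 ug/mL); 1 h; read.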
PKM2 act = qHTS Assay for Activators of Human Muscle isoform 2 Pyruvate Kinase; Pyruvate kinase PKM (Homo sapiens), P14618; purified PKM2, Kinase-Glo ATP luminescence, activation; response scale: 0% is enzyme alone, no compound; Potency, µM (series often up to 57.5 µM), for inactives: at the top dose activation, most hits filed as activators; 260,000 compounds, 0.34% hits; AID 1631, 2009; further: potency means the concentration at half of the fitted maximal effect; nearly all actives have a fitted effect of over 55% in size
Target sequence (P14618 whole entry, looked up, canonical isoform): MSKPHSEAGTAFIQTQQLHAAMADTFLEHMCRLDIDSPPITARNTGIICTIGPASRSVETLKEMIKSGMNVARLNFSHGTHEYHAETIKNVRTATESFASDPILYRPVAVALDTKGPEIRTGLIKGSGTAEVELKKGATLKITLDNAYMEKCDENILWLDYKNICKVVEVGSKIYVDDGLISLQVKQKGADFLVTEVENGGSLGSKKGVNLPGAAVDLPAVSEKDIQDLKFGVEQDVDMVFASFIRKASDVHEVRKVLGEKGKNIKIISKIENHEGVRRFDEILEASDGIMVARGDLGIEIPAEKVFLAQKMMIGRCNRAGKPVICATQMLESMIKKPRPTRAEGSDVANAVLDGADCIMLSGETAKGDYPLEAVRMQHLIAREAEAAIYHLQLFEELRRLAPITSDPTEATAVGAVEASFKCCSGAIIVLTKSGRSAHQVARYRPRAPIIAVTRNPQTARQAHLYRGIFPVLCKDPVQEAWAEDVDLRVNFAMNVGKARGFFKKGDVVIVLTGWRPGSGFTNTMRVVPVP
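ATP formation by purified human PK-M2, quantified via coupled luciferase luminescence after 1 h at room temperature with 0.1 mM ADP and 0.5 mM PEP final.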
Six1-Eya2 blk = qHTS Assay for Inhibitors of the Six1/Eya2 Interaction. 360,000 compounds, 0.56% hits. activity change, % (no concentration beside the values). AlphaScreen GST-Six1/His-Eya2 binding, biochemical; active compounds read low. Homeobox protein SIX1 (Homo sapiens) + Protein phosphatase EYA2 (Homo sapiens), …; in the data active means activity change below about -65%; inconclusive means mostly about -30% to -63%
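AlphaScreen luminescence read after one hour at 37 °C in darkness. Pin-transferred compounds met GST-Six1 and His-Eya2 protein (5X stock 250 nM/500 nM) plus glutathione donor and Ni-chelate acceptor beads (5X, 50 ug/mL).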
VP16 counter = VP16 counterscreen qHTS for inhibitors of ROR gamma transcriptional activity; Drosophila S2 Gal4-VP16 UAS-luciferase, luminescence, 20 h; Potency, µM (titrated, usually from 53.6 µM), for the others: top-dose activity, negative = inhibition, hits mostly inhibitors; 310,000 compounds, 3.5% hits; AID 2546, 2010;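 further: Gal4-VP16 expression switched on by copper sulfate through the metallothionein promoter; potency means the concentration at half of the fitted maximal effect; nearly all actives have a fitted effect of over 50% in size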
RORg inh = qHTS for inhibitors of ROR gamma transcriptional activity; 310,000 compounds, 5.4% hits; Potency, µM (titrated, usually from 53.6 µM), inactives show top-dose activity change, negative = inhibition, actives largely listed as inhibitors; Nuclear receptor ROR-gamma (Mus musculus), P51450; Drosophila S2 Gal4-RORgamma UAS-luciferase reporter, 20 h; AID 2551, 2010; further: potency means the concentration at half of the fitted maximal effect; nearly all actives have a fitted effect of over 60% in size
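Read-out: Photinus luciferase luminescence; inhibitors lower reporter signal. Insect Schneider cells with Gal4-ROR gamma fusion under metallothionein promoter, UAS reporter; 700 uM final copper sulfate induction, 20 hr, ambient temperature.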
An asterisk follows results filed as active; u = inconclusive; x = no result given; [ ] = another dose, or the depositor's remark. Shown are actives, neighbours in structure and some others; about 5.6% of the full set was active somewhere. Unless noted, the call rests on the fitted dose curve; in most records, active means well fitted curve in the direction sought with a large enough effect; inconclusive means small, poorly fitted or top-dose-only effect, or another doubt; inactive means no such curve, though single readings can be large; an effect the other way counts as inactive or inconclusive. On the % scale 0 is the no-effect control and ±100 the full control effect.

SMILES	CtBP-E1A inh	PKM2 act	Six1-Eya2 blk	VP16 counter	RORg inh
Clc1cccc(Cl)c1Cn1cnc(=NCc2ccco2)c2[nH]cnc21	-10	9%	-10	u	18µM*
O=[N+]([O-])c1cnc(Sc2ccncn2)s1	x	12%	-13	3.2µM*	3.2µM*
Cc1c(Cl)cccc1N1C(=O)CC(Sc2ccccc2N)C1=O (stereo not drawn)	-1	x	-1	x	x
CC(C)OCCCNC(=O)C(NS(=O)(=O)c1ccc2c(c1)c(=O)n(C)c(=O)n2C)c1ccccc1 (stereo not drawn)	x	-7%	x	-2%	13%
O=C(CCC(=O)c1cccs1)c1cccs1	5	-6%	5	-30%	u
Cc1ccc(NC(=O)CCC(=O)N/N=C/c2ccccc2O)cc1	x	x	10	11µM*	4µM*
CCCC(C)(C)C(=O)N1CCC1(C)C(=O)Nc1cccc2ccccc12 (stereo not drawn)	-4	x	0	x	x
O=S1(=O)CC(N2CCC(Cc3ccccc3)CC2)CN1CCc1ccccc1 (stereo not drawn)	-3	x	0	x	x
O=S(=O)(CCN1CCOCC1)c1ccc(OC(F)(F)F)cc1	3	x	5	-6%	-7%
CC(=O)/C=C1/C(=O)Nc2ccccc21	7	28%	-4	7.1µM*	3.5µM*
Cc1ccc(S(=O)(=O)NC(=O)NC2CCCCC2)cc1	x	x	x	-2%	8%
CCc1ccc(/C=N/NC(=S)NCCc2ccccc2)cc1	0	1%	-3	u	14µM*
CCN1CCN(C(=S)NC(=O)/C=C/c2cccs2)CC1	x	-8%	1	u	3.2µM*
O=C1C=CC(=O)c2c(O)c(N3CCN(CCOCCO)CC3)c(Br)c(O)c21	-26	x	-69*	x	x
CC(Sc1nnc(C2CC2)n1C1CC1)C(=O)Nc1ccccc1C#N (stereo not drawn)	9	x	-12	x	x
Cc1ccc(NC(=S)NC(=O)c2cncc(Br)c2)cc1Cl	-5	x	-3	x	x
COc1ccc(C(N)c2csc(Nc3ccc(S(C)(=O)=O)cc3)n2)cc1 (stereo not drawn)	-8	x	7	x	x
CC(C)NC(=O)C(c1ccc(F)cc1)N(C(=O)CCC(=O)Nc1ccccn1)c1cccc(F)c1 (stereo not drawn)	-6	-2%	-3	-3%	14%
COc1c(Br)cc(Br)cc1/C=N/NC(=O)c1ccncc1	-5	-12%	-7	-3%	14µM*
COCCCn1c(=O)c2sccc2n2c(CCCC(=O)N(C)Cc3ccco3)nnc12	-8	-5%	-14	3%	27%
CC(=NNC(=S)N1CCN(c2ccccn2)CC1)c1nccs1	-94*	x	-91*	x	x
COc1ccc(CCNC(=O)[C@H](C)NC(=O)N2CCn3c2nc2ccccc23)cc1OC	6	x	2	-6%	-19%
CC(OC(=O)CCCSc1nc2ccccc2s1)C(=O)NC(N)=O (stereo not drawn)	-1	1%	-1	4µM*	4.5µM*
COc1ccc(C(C#N)=Cc2ccc(N(C)CCC#N)cc2)cc1	-5	x	0	x	x
S=C(NCc1ccco1)Nc1ccc(Cl)cc1	13	0%	8	u	11µM*
S=C(NCC1CCCO1)NC1CCCCC1 (stereo not drawn)	-2	5%	4	u	u
C[C@@H]1CCCCO[C@H](CN(C)Cc2ccc(C(=O)O)cc2)[C@H](C)CN([C@@H](C)CO)C(=O)c2cc(NC(=O)Nc3ccc(C(F)(F)F)cc3)ccc2O1	6	x	6	x	x
Cc1ccc(/C=C2\SC(=S)N(CCCC(=O)N3CCOCC3)C2=O)cc1	0	-21%	-6	u	3.2µM*

From PubChem
